High-throughput results from PubChem BioAssay.
A selection: hits, their analogues and other compounds. The true share with any hit is near 10%.
FLuc inh-1: Firefly luciferase inhibition profiling of diverse chemical library using quantitative high-throughput screening. purified P. pyralis luciferase, luminescence, biochemical. Potency, µM (highest dose often 115 µM), usual class: inhibitors. actives 2.5% (n = 76,000). AID 1347043, 2019; note: % is set by controls: 0 for no effect and ±100 for the full control effect; nearly all actives have a fitted effect of over 65% in size
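Purified P. pyralis luciferase (10nM final) in 50mM Tris acetate pH 7.5, 10mM Mg acetate, 0.01% Tween-20, 0.05% BSA with 10uM D-luciferin and 10uM ATP. Compounds titrated qHTS. Luminescence imaged on CCD.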
NIH3T3 tox: Cytotoxic Profiling in NIH 3T3 Cell Line of Diverse Libraries Using Quantitative High-Throughput Screening | NIH 3T3 viability, CellTiter-Glo ATP luminescence, 48-72 h | Potency, µM (doses to about 96.7 µM), inactives show top-dose activity change, negative = cytotoxicity, usual class: inhibitors | actives 4.3% (n = 94,000) | AID 1345082, 2018; note: % is set by controls: 0 for no effect and ±100 for the full control effect; nearly all actives have a fitted effect of over 55% in size
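First NIH 3T3 cells are plated at 400 cells/well; next compound is pinned in; then plates incubate 48 or 72 hr at 37 °C; finally CellTiter-Glo is added and luminescence read after 10 min.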
NPR1 antag: Natriuretic polypeptide receptor (hNpr1) antagonism - Primary qHTS | Potency, µM (doses to about 46.3 µM), for inactives: top-dose activity change, negative = inhibition, most hits filed as inhibitors | HEK293 hNpr1 GloSensor cGMP, ANP-stimulated luminescence | AID 1347048, 2019 | Atrial natriuretic peptide receptor 1 (Homo sapiens), P16066 | actives 1.6% (n = 76,000); calls by dose curve; note: % is set by controls: 0 for no effect and ±100 for the full control effect; nearly all actives have a fitted effect of over 60% in size
Target sequence (P16066 whole entry, looked up): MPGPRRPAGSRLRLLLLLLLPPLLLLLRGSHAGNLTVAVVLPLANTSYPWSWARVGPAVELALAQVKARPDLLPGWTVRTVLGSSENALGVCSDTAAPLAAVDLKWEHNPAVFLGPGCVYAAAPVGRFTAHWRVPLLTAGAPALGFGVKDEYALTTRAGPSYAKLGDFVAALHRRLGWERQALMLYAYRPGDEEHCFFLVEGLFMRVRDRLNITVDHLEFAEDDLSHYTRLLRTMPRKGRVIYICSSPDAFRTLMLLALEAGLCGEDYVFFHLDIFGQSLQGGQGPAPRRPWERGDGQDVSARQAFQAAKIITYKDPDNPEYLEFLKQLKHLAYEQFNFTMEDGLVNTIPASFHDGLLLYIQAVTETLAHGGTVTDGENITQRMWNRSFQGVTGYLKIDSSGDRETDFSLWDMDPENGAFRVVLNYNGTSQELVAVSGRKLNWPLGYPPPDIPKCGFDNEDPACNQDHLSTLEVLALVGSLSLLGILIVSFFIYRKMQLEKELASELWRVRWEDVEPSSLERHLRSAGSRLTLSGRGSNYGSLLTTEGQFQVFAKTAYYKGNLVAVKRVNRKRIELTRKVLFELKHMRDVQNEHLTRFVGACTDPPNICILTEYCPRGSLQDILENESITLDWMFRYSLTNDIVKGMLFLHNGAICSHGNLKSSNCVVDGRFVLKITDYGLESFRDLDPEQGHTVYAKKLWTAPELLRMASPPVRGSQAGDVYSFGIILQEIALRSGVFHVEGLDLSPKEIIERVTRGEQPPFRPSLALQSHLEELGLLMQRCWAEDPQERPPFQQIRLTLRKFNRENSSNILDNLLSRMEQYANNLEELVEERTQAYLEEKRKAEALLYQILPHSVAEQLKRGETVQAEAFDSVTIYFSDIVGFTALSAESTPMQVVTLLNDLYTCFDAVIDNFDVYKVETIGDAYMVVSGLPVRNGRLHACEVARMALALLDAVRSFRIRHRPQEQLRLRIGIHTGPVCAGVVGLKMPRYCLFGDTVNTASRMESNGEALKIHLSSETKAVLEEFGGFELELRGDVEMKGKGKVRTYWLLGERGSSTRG
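Compound pre-incubated 30 min at room temperature on GloSensor-loaded HEK293 cells stably carrying hNpr1 and the pGS-40F cGMP biosensor. Stimulation uses hNppA at 0.1 nM final; luminescence is taken at baseline and 20 min post-agonist.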
GPT2 inhibitor: Primary qHTS assay for inhibitors of Glutamate pyruvate transaminase 2 (GPT2); Recombinant GPT2, coupled pyruvate oxidase/HRP Amplex Red fluorescence; Potency, µM (top dose mostly 57.7 µM), for inactives: at the top dose activity change, negative = inhibition, most hits filed as inhibitors; actives 0.25% (n = 100,000); Alanine aminotransferase 2 (Homo sapiens), Q8TD30; note: % is set by controls: 0 for no effect and ±100 for the full control effect; nearly all actives have a fitted effect of over 60% in size
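Inhibition is scored from Amplex Red fluorescence generated when pyruvate oxidase and HRP act on pyruvate released by GPT2. Reactions contain 10ng/uL enzyme, 250uM a-KG and 2mM L-alanine and run 30 min at room temperature.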
HEK293 tox: Cytotoxic Profiling in HEK 293 Cell Line of Diverse Libraries Using Quantitative High-Throughput Screening. actives 6.6% (n = 94,000). AID 1345083, 2018. HEK 293 viability, ATP luminescence (CellTiter-Glo), 48-72 h. Potency, µM (doses to about 115 µM), without a hit: at the top dose activity change, negative = cytotoxicity, usual class: inhibitors; note: % is set by controls: 0 for no effect and ±100 for the full control effect; nearly all actives have a fitted effect of over 60% in size
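Viability of HEK 293 cells, plated at 250 cells/well, was judged by cellular ATP after compound treatment for 48 or 72 hr. Luminescence was imaged 10 min after CellTiter-Glo addition at room temperature.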
FLuc SDR no ATP: Firefly luciferase (FLuc-C-HiBiT) SDR gain of signal screen - without ATP | shares compounds with FLuc inh-1 | Purified FLuc-C-HiBiT, Nano-Glo HiBiT luminescence, no ATP | Potency, µM (titrated, usually from 32.7 µM), without a hit: at the top dose activation (signal gain), usual class: activators | actives 7.8% (n = 1,300) | AID 1963318, 2024; note: nearly all actives have a fitted effect of over 55% in size
FLuc SDR ATP: Firefly luciferase (FLuc-C-HiBiT) SDR gain of signal screen - plus ATP; shares compounds with FLuc inh-1; purified FLuc-C-HiBiT + ATP, HiBiT complementation luminescence; Potency, µM (titrated, usually from 32.7 µM), for inactives: at the highest dose activation (gain of signal), usual class: activators; actives 8.7% (n = 1,300);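 note: signal reports ligand binding via conformational change of the enzyme rather than luciferase catalysis; % of control where 0% means no effect; nearly all actives have a fitted effect of over 55% in size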
FLuc inh-2: Firefly luciferase (FLuc-C-HiBiT) enzymatic inhibition screen - Functional assay | purified FLuc-C-HiBiT enzyme, luciferin luminescence | Potency, µM (highest dose often 32.7 µM), inactives show top-dose activity change, negative = inhibition, usual class: inhibitors | actives 42% (n = 1,300) | shares compounds with FLuc inh-1; note: % is set by controls: 0 for no effect and ±100 for the full control effect; nearly all actives have a fitted effect of over 70% in size
An asterisk follows results filed as active; i = inactive; ? = inconclusive; . = no result given; [ ] = remark or other dose. Unless noted, calls come from the whole dose curve; as a rule, active = well fitted curve in the direction sought with a large enough effect; inconclusive = small, poorly fitted or top-dose-only effect, or another doubt; inactive = no such curve, though single readings can be large; an effect the other way counts as inactive or inconclusive. Potency is the fitted concentration of half-maximal effect.

SMILES	FLuc inh-1	NIH3T3 tox	NPR1 antag	GPT2 inhibitor	HEK293 tox	FLuc SDR no ATP	FLuc SDR ATP	FLuc inh-2
CCOC(=O)N1CCc2c(sc(NCc3cccs3)c2C(=O)Nc2ccc(OC)cc2OC)C1	.	.	.	.	.	6%	?	3.1µM*
CC(C)NC(=O)N1CCCC(c2noc(COc3ccccc3)n2)C1 (centres undefined)	i	-16%	-1%	i	-8%	.	.	.
O=C(Cc1ccc(F)cc1)N1CCC[C@H]1c1nc(-c2ccccc2Cl)no1	i	?	1%	0%	?	.	.	.
COc1ccc(NC(=O)N2c3ccccc3CC2c2nc(C(C)C)no2)c(OC)c1 (centres undefined)	i	?	-10%	-7%	?	.	.	.
Fc1ccc(-c2cn3cc(Cc4ccccc4Cl)sc3n2)cc1	.	.	.	.	.	?	?	0.99µM*
CCC(=O)Nc1cnc(-c2ccc(C)cc2)nc1	3.2µM*	2%	?	4%	11%	?	?	8.8µM*
COC1CCOC2(CCN(C(=O)Cc3cccc(F)c3)CC2)C1 (centres undefined)	i	-10%	0%	i	-7%	.	.	.
O=C1c2cnc(-c3ccsc3)nc2OCCN1c1ccccc1	7.1µM*	?	-5%[70.6 µM]	-9%[88.5 µM]	?	?	?	?
CCN(CC)CC[C@H]1CN(C(=O)NC2CCCCC2)CC[C@H]1CC(=O)O	i	i	-3%[70.6 µM]	1%[88.5 µM]	-10%[172 µM]	.	.	.
CN(Cc1ccccc1)Cc1cc(C[C@H]2CNCC[C@H]2CC(=O)N2CCN(c3ccccn3)CC2)no1	i	1%	4%	-4%	-14%	.	.	.
Fc1ccccc1Cc1cn2cc(-c3ccc(Cl)cc3)nc2s1	.	.	.	.	.	20%	?	1.6µM*
COc1ncccc1-c1csc(CN2CCCC(C)(NC(C)=O)C2)c1 (centres undefined)	i	?	-2%[70.6 µM]	i	?	.	.	.
CC(=O)N1CCNc2cc(-c3cccc(N4CCOCC4)c3)ncc2C1	.	.	.	.	.	24%[49.3 µM]	17%[49.3 µM]	?
CN(CCO)c1ccc(-c2nc(CCCc3ccccc3)no2)cn1	6.3µM*	-29%	0%	-10%	?	15%	14%	?
O=C(NC1CCCC1)N1c2ccccc2CC1c1noc(C2CCOCC2)n1 (centres undefined)	5µM*	-17%	-28%	-9%	?	23%	18%	?
Cc1nn(-c2ccccn2)c(C)c1[C@@H]1C=C[C@@H](NC(=O)C2CCCCC2)C1	i	?	-8%[70.6 µM]	-31%[88.5 µM]	?	.	.	.
Cc1cnc(CCNC(=O)Nc2ccc3c(c2)OCCO3)n1C1CC1	6.3µM*	-21%	-15%	i	-25%	19%	16%	?
O=C(NC1CCCN(c2cc(-c3ccc(Cl)cc3)[nH]n2)C1)c1ccc2ncccc2c1 (centres undefined)	1.8µM*	?	?	-17%	?	10%	8%	5µM*
O=S(=O)(c1cccc(C(F)(F)F)c1)n1c(/C=C/c2ccccc2)nc2ccccc21	.	.	.	.	.	1.6µM*	?	0.56µM*
CN(CCc1ccccn1)c1ccc(-c2nc(COc3ccccc3)no2)cn1	8.9µM*	?	?	?	35µM*	13%	15%	?
Oc1ccc(Cl)cc1CN1CCOc2c(O)cc(-c3nc4ccccc4s3)cc2C1	.	.	.	.	.	15%	10%	-3%
O=C(CC[C@H]1NC(=O)c2ccccc2NC1=O)NCCn1cnc2ccccc21	i	i	3%	-12%	9%	.	.	.
COc1ccccc1C(=O)N1CCCN(c2cc(-c3ccc(F)cc3)[nH]n2)CC1	i	?	-12%	-12%	?	.	.	.
Cc1c(F)cccc1NC(=O)N1CCCC1c1nncn1-c1ccccc1 (centres undefined)	i	-14%	-14%	-1%	2%	.	.	.
CCNC(=O)Nc1ccc2c(c1)CN(Cc1cccc(OC)c1)C(=O)C(CC)O2 (centres undefined)	i	-15%	-17%	i	?	.	.	.
SMILES	FLuc inh-1	NIH3T3 tox	NPR1 antag	GPT2 inhibitor	HEK293 tox	FLuc SDR no ATP	FLuc SDR ATP	FLuc inh-2
COc1ccc(C(=O)NC2CCN(c3cc(-c4cccs4)[nH]n3)CC2)cc1OC	i	?	-15%	-2%	?	.	.	.
Fc1cc(Nc2cnc3ccc(-c4ccccc4)nn23)cc(N2CCOCC2)c1	13µM*	32µM*	-27%[70.6 µM]	-20%[88.5 µM]	45µM*	14%[49.3 µM]	11%[49.3 µM]	?
COc1ccc(NC(=O)c2ccc3c(c2)OCCN(c2ccccc2)C3)cn1	i	?	?	-20%[88.5 µM]	?	.	.	.
COc1cccc([S+](=O)([O-])N2CCC3(CC2)COc2ccccc2NC3=O)c1	i	-16%	-19%	2%	-22%	.	.	.
Cc1ccc(CN2CCc3nc(C(=O)Nc4ccccc4)oc3CC2)cc1	5µM*	?	22µM*	-7%[88.5 µM]	?	14%[49.3 µM]	14%[49.3 µM]	?
COc1cc(=O)n2c(c1C(=O)Nc1ccc(N(C)C)cc1)CCCC2	35µM*	-30%	-5%	-5%	?	.	.	.
COCCn1c(=O)c(C(=O)N2CCN(C(=O)c3ccccc3F)CC2)nc2cccnc21	.	-15%	.	i	0%	.	.	.
COc1ccc(CNC(=O)C[C@@H]2CCNC[C@@H]2Cc2cc(C(C)(C)C)on2)cc1	i	-27%[138 µM]	-2%[70.6 µM]	0%[88.5 µM]	?	.	.	.
Cc1ccc(NC(=O)c2ncn(-c3ccccc3)n2)cc1Cl	.	.	.	.	.	16%	13%	?
Cc1ccc(-c2cc3c(=O)n(CCNC(=O)c4ccccc4F)ccn3n2)c(C)c1	6.3µM*	-18%	-13%	i	?	?	?	7µM*
